The AC50 is the midpoint of the concentration-response curve, whichever way the signal moves.

Activity calls are given as the source filed them. Rule for the calls: active = hit-call score of the fitted dose curve at least 0.9, where 1 is the maximum; inactive = score below 0.9.

The nature of this experiment: CCTE_Shafer_MEA_dev_interburst_interval_mean: CCTE's Neural Network Formation Assay for Mean Interburst Interval, Shafer Lab (AID 2284046).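 Note: curve fitted for decrease in interburst interval relative to DMSO.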 In a few lines: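 Developing rat cortical networks on 48-well MEAs receive compound from the day of plating. Burst intervals from each active electrode are averaged per well, and AUC over the recording days is fitted in the negative direction against DMSO.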
For `FC(F)(F)C(F)(F)CNCC(F)(F)C(F)(F)F`, the call was inactive.
The same measure, in the same setting: the entry for `O=S(=O)(OCCOC(F)(F)F)C(F)(F)F` is “inactive”.
Same read-out and setting: the entry for `FC(F)(F)C(F)(F)C(F)(F)C(F)(F)C(F)(F)CCI` is “inactive”; for `CC(C)(C)C(=O)CC(=O)C(F)(F)C(F)(F)C(F)(F)F` it is “inactive”.
Same read-out and setting: the entry for `FC(F)(F)C(F)(F)C(F)(F)C(F)(F)C(F)(F)C(F)(F)CC1CO1` (stereo not given) is “inactive”.
Turning to `C=CC(=O)OCC(F)(F)C(F)(F)C(F)(F)C(F)(F)COC(=O)C=C`, the concentration at half-maximal activity (AC50) is 4.2 µM (active).
`N=C(N)C(F)(F)C(F)(F)C(F)(F)C(F)(F)C(F)(F)C(F)(F)C(F)(F)F`: the compound was called inactive.
Still for that read-out and setting: the entry for `O=S(=O)(OCC(F)F)C(F)(F)F` is “inactive”; for `O=C(O)C=C(C(F)(F)F)C(F)(F)F` it is “inactive”.
On the same count and under the same terms, the entry for `OC[C@@H](O)[C@@H](O)[C@H](O)[C@@H](O)CO` is “inactive”.
Turning to `CC(CCl)OP(=O)(OC(C)CCl)OC(C)CCl` (stereo not given), the result was inactive.
The same measure, in the same setting: the entry for `OCC(F)(F)C(F)(F)C(F)(F)C(F)F` is “inactive”.
Same read-out and setting: the entry for `O=C(O)C(F)(F)C(F)(F)C(F)F` is “inactive”; for `O=C(O)C(F)(F)C(F)(F)C(F)(F)C(F)(F)C(F)(F)C(F)(F)C(F)(F)C(F)(F)C(F)(F)C(F)F` it is “inactive”.
On the same count and under the same terms, the entry for `O=C(O)C(F)(F)C(F)(F)C(F)(F)C(F)(F)C(F)(F)C(F)(F)C(F)(F)C(F)(F)Cl` is “inactive”; for `OCC(F)(F)C(F)(F)C(F)(F)F` it is “inactive”; for `O=C(O)C(F)(F)C(F)(F)C(F)(F)F` it is “inactive”.
For the compound `COC(=O)CCC(F)(F)C(F)(F)C(F)(F)C(F)(F)F`, the outcome was inactive.
Still for that read-out and setting: the entry for `OCC(F)(F)C(F)(F)C(F)(F)C(F)(F)C(F)(F)C(F)F` is “inactive”; for `OCCCC(F)(F)C(F)(F)C(F)(F)F` it is “inactive”.

The values are drawn from PubChem BioAssay (EPA / NIEHS).
